Measurements: the supplement of paper PMC9262897, “Low-cost anti-mycobacterial drug discovery using engineered E. coli” (Nature Communications, 2022)
Structures can show the parent of a compound that is named as a salt. ± gives the standard deviation of the averaged measurements.

How the values were obtained:
Test in all cases: growth (OD600 after 10 h); higher = more growth (less inhibition)
[1] = test system: E. coli TESEC Alr+ wild-type control; conditions: compound 0.1 mM; raw OD600 reference: median of DMSO wells 0.241, cell-free background 0.041
Experimental: (§1)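 TESEC Mtb Alr E. coli, or the Alr+ wild-type control, in 384-well plates with Prestwick library compounds at 0.1 mM and 1% DMSO, across arabinose induction levels of 1E3 to 1E7 nM. Growth is read as OD600 after 10 h at 37 °C in triplicate biological replicates.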

E. coli TESEC Mtb Alr [2] = conditions: compound 0.1 mM
Experimental: as §1

E. coli TESEC Mtb Asd = conditions: compound 0.1 mM
Experimental: (§2)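 TESEC E. coli strains in which the native enzyme is deleted and replaced by arabinose-inducible Mtb Asd, DapB, CysH or TrpD, each grown in its selective medium. Strains were screened against the Prestwick library at 0.1 mM and 1% DMSO in 384-well format at low and high arabinose induction. Growth is read as OD600 after 10 h in triplicate.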

E. coli TESEC Mtb DapB = conditions: compound 0.1 mM
Experimental: as §2

[3] = test system: E. coli TESEC Alr+ wild-type control; conditions: compound 0.1 mM; raw OD600 reference: median of DMSO wells 0.49, cell-free background 0.052
Experimental: (§3)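 TESEC Mtb Alr E. coli (ΔaraC ΔtolC ΔentC Δalr ΔdadX, arabinose-inducible Mtb Alr) or the Alr+ wild-type control strain, grown in defined M9-fructose medium without D-alanine in 96-well plates with Prestwick library compounds at 0.1 mM and 1% DMSO. Low Alr induction is 0.1 µM arabinose and high induction is 10 mM arabinose.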

E. coli TESEC Mtb Alr [4] = conditions: compound 0.1 mM; remark: listed apart in the source
Experimental: as §3

[5] = arabinose 1000 nM, raw OD600 reference: median of DMSO wells 0.294, cell-free background 0.041
[6] = arabinose 10000 nM, raw OD600 reference: median of DMSO wells 0.264, cell-free background 0.041
[7] = arabinose 100000 nM, raw OD600 reference: median of DMSO wells 0.201, cell-free background 0.041
[8] = arabinose 1000000 nM, raw OD600 reference: median of DMSO wells 0.193, cell-free background 0.041
[9] = arabinose 10000000 nM, raw OD600 reference: median of DMSO wells 0.146, cell-free background 0.041
[10] = arabinose induction (level): High, raw OD600 reference: median of DMSO wells 0.331, cell-free background 0.041
[11] = arabinose induction (level): Low, raw OD600 reference: median of DMSO wells 0.417, cell-free background 0.041
[12] = arabinose induction (level): High, raw OD600 reference: median of DMSO wells […], cell-free background 0.041
[13] = arabinose induction (level): Low, raw OD600 reference: median of DMSO wells 0.227, cell-free background 0.041
[14] = arabinose 100 nM, raw OD600 reference: median of DMSO wells 0.413, cell-free background 0.052
[15] = arabinose 10000000 nM, raw OD600 reference: median of DMSO wells […], cell-free background 0.052

NCCc1ccc(O)c(O)c1 [Dopamine hydrochloride]
growth [1]: 0.1987 ± 0.0012
growth (E. coli TESEC Mtb Alr [2]; [5]): 0.27 ± 0.012
growth (E. coli TESEC Mtb Alr [2]; [6]): 0.274 ± 0.0041
growth (E. coli TESEC Mtb Alr [2]; [7]): 0.201 ± 0.021
growth (E. coli TESEC Mtb Alr [2]; [8]): 0.197 ± 0.022
growth (E. coli TESEC Mtb Alr [2]; [9]): 0.144 ± 0.009
growth (E. coli TESEC Mtb Asd; [10]): 0.335 ± 0.051
growth (E. coli TESEC Mtb Asd; [11]): 0.281 ± 0.036
growth (E. coli TESEC Mtb DapB; [12]): 0.174 ± 0.0035
growth (E. coli TESEC Mtb DapB; [13]): 0.202 ± 0.032
growth [3]: 0.624 ± 0.051
growth (E. coli TESEC Mtb Alr [4]; [14]): 0.4196 ± 0.0037
growth (E. coli TESEC Mtb Alr [4]; [15]): 0.333 ± 0.0035

OCCOCCN1CCN(C2=Nc3ccccc3Sc3ccccc32)CC1 [Quetiapine hemifumarate]
growth [1]: 0.158 ± 0.01
growth (E. coli TESEC Mtb Alr [2]; [5]): 0.25 ± 0.0048
growth (E. coli TESEC Mtb Alr [2]; [6]): 0.255 ± 0.0044
growth (E. coli TESEC Mtb Alr [2]; [7]): 0.203 ± 0.026
growth (E. coli TESEC Mtb Alr [2]; [8]): 0.121 ± 0.0057
growth (E. coli TESEC Mtb Alr [2]; [9]): 0.151 ± 0.0081
growth (E. coli TESEC Mtb Asd; [10]): 0.162 ± 0.024
growth (E. coli TESEC Mtb Asd; [11]): 0.361 ± 0.016
growth (E. coli TESEC Mtb DapB; [12]): 0.174 ± 0.013
growth (E. coli TESEC Mtb DapB; [13]): 0.187 ± 0.021
growth [3]: 0.486 ± 0.019
growth (E. coli TESEC Mtb Alr [4]; [14]): 0.396 ± 0.0062
growth (E. coli TESEC Mtb Alr [4]; [15]): 0.289 ± 0.0089

CN1CCC(=C2c3ccccc3Sc3ccccc32)CC1 [Pimethixene maleate]
growth [1]: 0.0726 ± 0.0016
growth (E. coli TESEC Mtb Alr [2]; [5]): 0.0585 ± 0.013
growth (E. coli TESEC Mtb Alr [2]; [6]): 0.0419 ± 0.00051
growth (E. coli TESEC Mtb Alr [2]; [7]): 0.0556 ± 0.0055
growth (E. coli TESEC Mtb Alr [2]; [8]): 0.0414 ± 0.00026
growth (E. coli TESEC Mtb Alr [2]; [9]): 0.05003 ± 0.00025
growth (E. coli TESEC Mtb Asd; [10]): 0.118 ± 0.028
growth (E. coli TESEC Mtb Asd; [11]): 0.161 ± 0.0073
growth (E. coli TESEC Mtb DapB; [12]): 0.15 ± 0.011
growth (E. coli TESEC Mtb DapB; [13]): 0.223 ± 0.069
growth [3]: 0.0544 ± 0.0021
growth (E. coli TESEC Mtb Alr [4]; [14]): 0.362 ± 0.078
growth (E. coli TESEC Mtb Alr [4]; [15]): 0.0659 ± 0.0097

CCCC1C(=O)N2C(N(C)C)=Nc3ccc(C)cc3N2C1=O (configuration not stated) [Azapropazone]
growth [1]: 0.226 ± 0.0057
growth (E. coli TESEC Mtb Alr [2]; [5]): 0.287 ± 0.0066
growth (E. coli TESEC Mtb Alr [2]; [6]): 0.2549 ± 0.002
growth (E. coli TESEC Mtb Alr [2]; [7]): 0.178 ± 0.011
growth (E. coli TESEC Mtb Alr [2]; [8]): 0.158 ± 0.0037
growth (E. coli TESEC Mtb Alr [2]; [9]): 0.134 ± 0.0021
growth (E. coli TESEC Mtb Asd; [10]): 0.195 ± 0.031
growth (E. coli TESEC Mtb Asd; [11]): 0.323 ± 0.064
growth (E. coli TESEC Mtb DapB; [12]): 0.185 ± 0.015
growth (E. coli TESEC Mtb DapB; [13]): 0.206 ± 0.025
growth [3]: 0.483 ± 0.02
growth (E. coli TESEC Mtb Alr [4]; [14]): 0.399 ± 0.013
growth (E. coli TESEC Mtb Alr [4]; [15]): 0.301 ± 0.0094
